This is a sample that favours compounds with a hit; in the whole collection about 3.6% have one here.
Autofluor counter – compound fluorescence in toxin protease inhibitor counterscreen; actives 3.1% (n = 360,000); fluorescence intensity (no concentration beside the values); compound autofluorescence counterscreen, microsphere flow cytometry; hits give high values; in the data active means fluorescence intensity above about 16000; inconclusive means no clear call, values can overlap the other calls
BoNT F protease – BoNT/F light chain protease inhibitors, primary screen, biochemical, flow cytometry, MLPCN library; inhibition, % at 10 µM; AID 588497, 2011; Botulinum neurotoxin type F light chain protease (Clostridium botulinum); Multiplex microsphere protease cleavage assay; actives 0.22% (n = 360,000); in the data active means inhibition above about 35%, passing the limit was not always enough; inconclusive means no clear call, values can overlap the other calls
Anthrax LF prot – Bacillus anthracis LF protease inhibitors, primary screen, biochemical, multiplex microsphere, MLPCN library | Lethal factor (Bacillus anthracis), P15917 | multiplex microsphere protease cleavage assay | inhibition, % at 10 µM | actives 0.12% (n = 360,000) | AID 588501, 2011
MazEF act – activators of E. coli MazEF toxin-antitoxin RNase, primary screen, biochemical, fluorescence, uHTS. FAM/BHQ RNA-DNA oligo cleavage fluorescence, 5 h. activation, % at 20 µM. actives 0.32% (n = 350,000); in the data active means activation above about 50%
Target sequence (P0AE70 whole entry, looked up): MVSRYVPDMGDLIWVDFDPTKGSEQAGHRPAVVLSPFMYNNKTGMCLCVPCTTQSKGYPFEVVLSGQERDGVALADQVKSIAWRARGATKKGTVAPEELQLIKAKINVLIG
BoNT A protease – BoNT/A light chain protease inhibitors, primary screen, biochemical, flow cytometry, MLPCN library. actives 0.17% (n = 360,000). Botulinum neurotoxin type A light chain protease (Clostridium botulinum A str. ATCC 3502). AID 588499, 2011. inhibition, % at 10 µM. multiplex microsphere protease substrate cleavage
Numbers stand for hits; - = inactive; ? = inconclusive; . = not tested or not shown; ! = repeats disagree. Unless noted, no stated cut-off is given here; in the data, active means inhibition above about 30%; inconclusive means no clear call, values can overlap the other calls; inactive means below that.

SMILES	Autofluor counter	BoNT F protease	Anthrax LF prot	MazEF act	BoNT A protease
Nc1c(C(=O)c2ccc(Br)s2)oc2ccccc12	-	-	-	63.9	-
CCOc1ccc(C(=O)OCC(=O)Nc2nc(OC)cc(OC)n2)cc1OCC	23423	-	-	-	?
COc1ccccc1CNC(=O)c1c(N)n(CCCN2CCOCC2)c2nc3ccccc3nc12	18665	-	-	-	-
O=C(Oc1ccc(N(Cc2cccs2)C2=NS(=O)(=O)c3ccccc32)cc1)c1ccc(Cl)cc1	-	-	-	-	-
CCN1CCN(S(=O)(=O)c2cc(OC)ccc2OC)CC1	24223	-	-	-	-
CSc1ncccc1C(=O)N1CCCC(N2CCN(c3ccccc3C)CC2)C1 (stereo not given)	-	-	-	-	-
O=C(Nc1cnccn1)c1ccc(Cl)cc1	-	-	-	-	-
Cc1c(CCO)c(=O)n(C)n1C(=O)c1ccc(F)cc1	-	-	-	-	-
COC(=O)CCCCNC(=O)Nc1ccccc1	-	-	-	-	-
Cc1cc(N2CCN(c3ccccc3)CC2)nc(NCc2ccccc2)n1	-	-	-	55.1	-
COC(=O)c1sc2ncccc2c1OCc1ccccc1Cl	18888	-	-	-	-
COc1ccc(CNc2oc(-c3cccc4ccccc34)nc2C#N)cc1	19935	-	-	-	-
O=C(Nc1ccc(S(=O)(=O)NCc2ccccc2)cc1)c1ccccc1[N+](=O)[O-]	-	-	-	116	-
O=C(O)CCCN1C(=O)/C(=C/c2ccc(-c3nc4ccccc4s3)o2)SC1=S	-	-	39.8	-	30.3
CCOC(=O)C1CCCN(C(=O)Cc2c(C(=O)O)[nH]c3ccccc23)C1 (stereo not given)	23230	-	-	-	-
CCc1nc2ccc(C(=O)N(C)CC(=O)Nc3ccc(F)c(F)c3F)cc2nc1CC	-	-	-	-	-
O=C(NCc1ccccc1)C(c1ccccc1F)N(C(=O)c1csnn1)C1CCCC1 (stereo not given)	-	-	-	-	-
CCOc1ccc(/C(O)=C2\C(=O)C(=O)N(CCOCCO)C2c2ccccc2OC)cc1 (stereo not given)	23386	-	-	-	?
O=C(Nc1cccc(Cl)c1)C1=Cc2cc(Cl)ccc2OC1	-	-	-	-	-
O=C1CC(c2cccc(F)c2)SC(N(c2ccccc2)c2ccccc2)=N1 (stereo not given)	23403	-	-	-	-
CCC(=O)Nc1ccc(C(=O)N/N=C/c2ccccc2[N+](=O)[O-])cc1	23894	-	-	-	-
Cc1ccc(NC2c3ncccc3C(=O)N2Cc2ccco2)c(C)c1 (stereo not given)	-	-	-	-	-
O=C(OCc1ccc(F)cc1)c1ccc2c(c1)-c1ccccc1C2=O	-	-	-	-	-
Cc1ccc(S(=O)(=O)N2CCCN(C(=O)c3ccc(-n4cccn4)cc3)CC2)cc1	-	-	-	-	-
C=CCNS(=O)(=O)NC(=O)C1=C(N2CCCC2)COC1=O	-	-	-	-	-
SMILES	Autofluor counter	BoNT F protease	Anthrax LF prot	MazEF act	BoNT A protease
CC(=O)Nc1ccc2c(c1)nc1n2CCOC1	24292	-	-	-	?
O=C1NC[C@H](CC2CCCCC2)N(CCC23CC4CC(CC(C4)C2)C3)C1=O	-	-	-	.	-
O=C(c1sc2ccccc2c1Cl)N(Cc1ccccc1Cl)C1CCS(=O)(=O)C1 (stereo not given)	22430	-	-	-	-
O=C(c1ccco1)N1CCN(S(=O)(=O)c2ccccc2)CC1	-	-	-	-	-
COCC(C)NS(=O)(=O)c1ccc(OC)cc1 (stereo not given)	19695	-	-	-	-
Cc1cccc(COCCN2CCN(S(=O)(=O)c3ccccc3)CCC2=O)c1	-	-	-	-	-
O=C(O)C1CCCCC1C(=O)NCc1ccccc1 (stereo not given)	-	-	-	-	-
N#Cc1ccc(OCC(=O)NCCCn2ccnc2)cc1	-	-	-	-	-
CC(C)c1[nH]c(=O)c(C#N)c2c1COC(C)(C)C2	21618	-	-	-	-
Cc1cccc(-n2c(SCC(=O)N3CCCC3)nc3n[nH]c(C)c3c2=N)c1	22446	-	-	-	?
COc1cc(C(=O)ONC(=O)c2ccc(OC(F)F)cc2)cc(OC)c1OC	-	-	-	-	-
CCOC(=O)C1=C(C)OC(N)=C(C#N)C1c1ccoc1 (stereo not given)	16971	-	-	-	-
CCOC(=O)c1c(/N=C/c2c(O)n(-c3ccc(F)cc3)c(=S)[nH]c2=O)sc2c1CCCC2	-	43	56	-	101
Cc1cccc(NC(=O)CSc2nnc(Cn3nnc(-c4ccccc4)n3)n2-c2ccccc2)c1	23099	-	-	-	-
CC(C)CN(C(=O)CSc1nnc(C2CC2)n1-c1ccccc1)C1CCS(=O)(=O)C1 (stereo not given)	?	-	-	-	-
Cc1cc(C)c(C2=NOC(O)(C(F)(F)F)C2)c(=O)[nH]1 (stereo not given)	-	-	-	-	-
O=C1C(=Cc2cccn2-c2ccccc2)C(=O)c2ccccc21	-	-	-	241.8	-
O=C1NC2(CCCCC2)N=C1c1ccc(Br)cc1	-	-	-	-	-
N#Cc1cc2c(nc1SCC(=O)Nc1cc(Cl)ccc1Cl)C1CCN2CC1	20370	-	-	-	?
COC(=O)c1c(NC(=O)c2ccccc2)sc2c1CC(C)(C)OC2	16350	-	-	-	?
COc1ccc(C)cc1S(=O)(=O)N1CCCCCC1	-	-	-	-	-
COC(=O)C(O)(CC(=O)Nc1ccc(C)c(F)c1)C(F)(F)F (stereo not given)	16452	-	-	-	?

From PubChem BioAssay
